This note sets out measurements from PubChem BioAssay (Tox21).

A number with no mark means an inactive call. Inconclusive results are not listed. Activity calls are given as the source filed them. Unless noted, calls follow the shape of the dose curve; as a rule, active = well fitted curve in the direction sought with a large enough effect in the repeat runs; inconclusive = weak or mixed curves; inactive = no such curve, though single readings can be large; an effect the other way counts as inactive or inconclusive.

A short description of test [1]: qHTS assay to identify small molecule antagonists of the estrogen receptor alpha (ER-alpha) signaling pathway using the BG1 cell line in the presence of 0.1 nM 17-beta-estradiol - cell viability counter screen (AID 1259241). Also: nearly all actives have a fitted effect of over 40% in size. The essentials: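 Live-cell protease activity (CellTiter-Fluor fluorescence, 30 min) was read in the same wells after VM7Luc4E2 cells had been exposed to compounds with 0.1 nM 17beta-estradiol for 22 hr at 37C.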
A general note: Quantitative high-throughput screening tests each substance at several concentrations.

Test [2] in a line: qHTS assay to identify small molecule antagonists of the androgen receptor (AR) signaling pathway using the MDA cell line in the presence of 0.5 nM R1881 - cell viability counter screen (AID 1259242). Also: nearly all actives have a fitted effect of over 45% in size. The method, boiled down: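 Fluorescence from CellTiter-Fluor, which reports protease activity of live cells, was read 30 min after reagent addition to MDA-kb2 cells that had been incubated 16 hr with compound and 0.5 nM R1881.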

Test [3] concerns the target Estrogen receptor (Homo sapiens) (UniProt P03372). Description: qHTS assay to identify small molecule antagonists of the estrogen receptor alpha (ER-alpha) signaling pathway using the BG1 cell line in the presence of 0.1 nM 17-beta-estradiol (AID 1259244). Also: nearly all actives have a fitted effect of over 50% in size. Also: potency is read from the fitted curve at half-maximal effect. The essentials:
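Quantitative high-throughput screen in VM7Luc4E2 cells: compound plus 0.1 nM E2 (final), 22 h, 37C, 5% CO2; ONE-Glo added, 30 min room temperature, luminescence measured.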

The nature of test [4]: qHTS assay to identify small molecule phospholipidosis (PLD) inducers (AID 1259344; active = well fitted curve in the direction sought with a large enough effect; an effect the other way counts as inactive or inconclusive). The method, boiled down:
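Phospholipidosis is scored by imaging LipidTOX-stained pits in HepG2 cells exposed to compound for 24 h at 37 C; pit counts and integrated intensities per well and per cell serve as outputs.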

A short description of test [5]: qHTS assay to identify small molecule HDAC inhibitors - cell viability counter screen (AID 1259365). Also: series mostly up to about 92 µM; nearly all actives have a fitted effect of over 50% in size. The essentials:
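HCT-116 (wild type), 1,500 cells/well, overnight 37C/5% CO2; compound in DMSO 2hr; CellTiter-Glo 30min RT; luminescence read.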

The nature of test [6]: qHTS assay to identify small molecule antagonists of the sonic hedgehog signaling (Shh) pathway - cell viability counter screen (AID 1259367). Also: nearly all actives have a fitted effect of over 55% in size. The essentials: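 Cells: 3T3 Gli1-Luc, 2,000/well, 4 hr pre-incubation. Compounds in DMSO, then conditioned medium. Incubation 24 hr, 37C, 5% CO2. CellTiter-Fluor at 23 hr, 1 hr, fluorescence.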
Test [7] in a line: qHTS assay to identify small molecule agonists of the sonic hedgehog signaling (Shh) pathway (AID 1259368; calls by dose curve;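 also: NIH/3T3-derived 3T3Gli1-Luc cells carrying a stable Gli1-driven firefly luciferase reporter; series mostly up to about 92 µM; nearly all actives have a fitted effect of over 15% in size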). The method, boiled down:
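Luminescent signal was taken as a measure of Gli1-controlled luciferase expression in stably transfected NIH/3T3-derived cells that had been treated for 24 hr with compounds delivered in DMSO.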

The nature of test [8]: qHTS assay to identify small molecule HDAC inhibitors (AID 1259364). Also: nearly all actives have a fitted effect of over 45% in size. Also: potency is read from the fitted curve at half-maximal effect. As to activity change, negative = inhibition: top concentration of the series differs between compounds. The essentials: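 Endogenous HDAC class I/II activity was measured in wild-type HCT-116 cells by HDAC-Glo luminescence after 2 h compound treatment.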
The nature of test [9]: qHTS assay to identify small molecule agonists of the sonic hedgehog signaling (Shh) pathway - cell viability counter screen (AID 1259366). Also: nearly all actives have a fitted effect of over 50% in size. The method, boiled down:
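CellTiter-Fluor fluorescence read-out, 1 hr at 37C, added after 23hr compound exposure. Cells: 3T3 Gli1-Luc, an NIH/3T3 clone with stably integrated Gli1-Luc reporter, plated 4hr before compound.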

Test [10] deals with Androgen receptor (Homo sapiens) (UniProt P10275). Put plainly: qHTS assay to identify small molecule antagonists of the androgen receptor (AR) signaling pathway using the MDA cell line in the presence of 0.5 nM R1881 (AID 1259243). Also: nearly all actives have a fitted effect of over 50% in size. The essentials: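 Inhibition of R1881 (0.5 nM final) induced reporter signal was measured in human MDA-kb2 cells; note the MMTV promoter also responds to GR. Exposure lasted 16 hr at 37C.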
% is scaled to controls: 0 for no effect and ±100 for the full control effect.

Estrogen receptor (Homo sapiens), sequence (P03372 whole entry, looked up): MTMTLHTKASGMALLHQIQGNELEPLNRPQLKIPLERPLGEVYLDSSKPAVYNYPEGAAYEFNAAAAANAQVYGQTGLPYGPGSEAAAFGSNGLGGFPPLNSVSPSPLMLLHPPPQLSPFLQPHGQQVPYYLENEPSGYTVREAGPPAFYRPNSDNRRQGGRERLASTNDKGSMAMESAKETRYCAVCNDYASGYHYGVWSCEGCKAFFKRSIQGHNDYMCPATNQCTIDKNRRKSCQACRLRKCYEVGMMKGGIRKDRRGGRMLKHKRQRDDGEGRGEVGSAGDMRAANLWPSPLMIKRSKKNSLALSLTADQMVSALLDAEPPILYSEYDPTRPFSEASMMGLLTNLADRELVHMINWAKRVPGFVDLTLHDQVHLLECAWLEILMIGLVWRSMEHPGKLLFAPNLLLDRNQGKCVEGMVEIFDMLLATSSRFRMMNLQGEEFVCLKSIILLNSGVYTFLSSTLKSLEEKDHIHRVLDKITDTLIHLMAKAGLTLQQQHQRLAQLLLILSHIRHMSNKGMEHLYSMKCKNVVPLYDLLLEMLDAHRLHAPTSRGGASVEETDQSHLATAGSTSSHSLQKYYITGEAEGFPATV
Androgen receptor (Homo sapiens), sequence (P10275 whole entry, looked up): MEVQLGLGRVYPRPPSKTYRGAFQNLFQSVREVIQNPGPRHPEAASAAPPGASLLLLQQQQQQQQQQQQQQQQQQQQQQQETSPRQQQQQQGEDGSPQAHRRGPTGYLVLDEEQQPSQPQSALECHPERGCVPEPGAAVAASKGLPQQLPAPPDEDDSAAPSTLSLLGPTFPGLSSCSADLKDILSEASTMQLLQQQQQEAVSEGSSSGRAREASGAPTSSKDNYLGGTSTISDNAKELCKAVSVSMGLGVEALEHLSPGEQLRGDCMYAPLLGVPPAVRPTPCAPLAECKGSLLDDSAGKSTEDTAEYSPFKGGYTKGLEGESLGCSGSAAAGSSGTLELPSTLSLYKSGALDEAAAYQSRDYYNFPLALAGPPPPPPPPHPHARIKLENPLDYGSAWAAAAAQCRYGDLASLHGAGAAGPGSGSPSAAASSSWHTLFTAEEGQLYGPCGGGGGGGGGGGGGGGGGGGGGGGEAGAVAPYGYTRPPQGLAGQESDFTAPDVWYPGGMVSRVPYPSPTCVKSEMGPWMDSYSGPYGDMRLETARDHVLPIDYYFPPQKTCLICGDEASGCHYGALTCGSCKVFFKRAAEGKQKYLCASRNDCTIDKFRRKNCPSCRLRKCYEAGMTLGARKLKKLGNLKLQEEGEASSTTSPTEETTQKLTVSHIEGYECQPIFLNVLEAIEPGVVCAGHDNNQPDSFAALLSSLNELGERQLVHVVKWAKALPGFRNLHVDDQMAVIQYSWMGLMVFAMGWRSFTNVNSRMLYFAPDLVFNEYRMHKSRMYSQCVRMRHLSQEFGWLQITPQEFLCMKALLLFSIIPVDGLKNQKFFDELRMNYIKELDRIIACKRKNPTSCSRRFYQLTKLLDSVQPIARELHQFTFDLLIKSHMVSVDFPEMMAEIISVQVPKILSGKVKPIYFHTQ

Regarding `CN(C)CCOC1=Cc2ccccc2Sc2ccc(Cl)cc21`, the Potency result in [1], in test [2], in test [3], in test [5], in test [6] and in test [7] was “inactive” throughout. Moreover, the molecule was called inactive in [4].

Take `N#C[C@@H]1C[C@@H]2C[C@@H]2N1C(=O)[C@@H](N)C12CC3CC(CC(O)(C3)C1)C2`: the Potency result in test [1], in [2], in test [3], in test [8], in test [5] and in test [9] was “inactive” in each case. Also, the Potency result in test [6] and in test [7] was “inactive” throughout. Besides, in test [4], the PLD induction was -3.21% [at 7.66 µM].

With `CC(C)(C)C(=O)C(Oc1ccc(Cl)cc1)n1ccnc1` (stereo not given), the Potency result in test [1], in test [2], in [3], in test [8], in [5] and in [6] was “inactive” each time. Further, in test [7], the Potency result was “inactive”. In test [4], the molecule was classed as inactive.

Consider `CO/N=C1\CN(c2nc3c(cc2F)c(=O)c(C(=O)O)cn3C2CC2)CC1CN` (stereo not given), for which the Potency result in test [1], in [2], in test [3], in test [8], in [5] and in test [6] was “inactive” in each case. Also, the Potency result in [7] is “inactive”. The call in [4] was inactive.

Turning to `O=C(O)C(Cc1cc(I)c(O)c(I)c1)c1ccccc1` (stereo not given), the Potency entry in test [1], in [2], in test [3], in test [8], in test [5] and in test [6] was “inactive” each time. Further, the Potency entry in [7] is “inactive”. Also, the result in test [4] was inactive.

With `CCOc1cc(N)c(Cl)cc1C(=O)NCC1CN(Cc2ccc(F)cc2)CCO1` (stereo not given), the Potency result in test [1], in [2], in test [3], in test [8], in [5] and in test [9] was “inactive” in each case. The Potency entry in test [6] and in test [7] was “inactive” each time. Further, the molecule was classed as inactive in test [4].

Take `c1cnc2c(n1)CCCC2`: the Potency result in test [1], in test [2], in test [10], in test [8], in test [5] and in [6] was “inactive” throughout.

On to `Brc1cc(-c2ccc(Br)c(Br)c2Br)cc(Br)c1Br`, for which the Potency result in test [1], in test [2], in [3], in [8], in [5] and in test [9] was “inactive” in each case. In addition, the Potency entry in [6] and in test [7] was “inactive” each time.

Turning to `CCCCC(=O)O[C@]1(C(=O)CO)[C@@H](C)C[C@H]2[C@@H]3CCC4=CC(=O)C=C[C@]4(C)[C@@]3(F)[C@@H](O)C[C@@]21C`, the Potency entry in test [1], in test [2], in test [3], in [8], in test [5] and in test [9] was “inactive” throughout. Further, the Potency result in test [6] and in [7] was “inactive” in each case.

For the molecule `CCCCCCCCCOC(C)=O`, the Potency result in [1], in [2], in [3], in test [8], in test [5] and in test [9] was “inactive” throughout. Further, the Potency result in test [6] and in test [7] was “inactive” in each case.

Consider `Cc1oc(C)c(C(=O)Nc2ccccc2)c1C`, for which the Potency entry in test [1], in test [2], in test [5], in [9], in test [6] and in test [7] was “inactive” throughout. For the same molecule, the Potency in [3] was 24.3 µM (active); in [8] it was 27.3 µM (active).

For the molecule `Cc1ccc(S(=O)(=O)NC2CCCCC2)cc1`, the Potency result in [1], in test [2], in [3], in [8], in test [5] and in test [9] was “inactive” in each case. The Potency entry in test [6] and in test [7] was “inactive” in each case.

For the molecule `O=Cc1c(Cl)cccc1Cl`, the Potency result in test [1], in test [2], in test [3], in test [8], in test [5] and in test [9] was “inactive” throughout. Also, the Potency entry in test [6] and in test [7] was “inactive” throughout.

Take `COCC(O)CO` (stereo not given): the Potency entry in test [1], in test [2], in test [3], in test [8], in test [5] and in test [9] was “inactive” in each case. Also, the Potency entry in test [6] and in test [7] was “inactive” in each case.

With `CC(=O)N(c1onc(C)c1C)S(=O)(=O)c1ccc(N)cc1`, the Potency result in test [1], in test [2], in [3], in [8], in test [5] and in [9] was “inactive” each time. Further, the Potency entry in test [6] and in test [7] was “inactive” in each case.

As to `CSc1ccc(Oc2ccc(S(N)(=O)=O)cc2CN(C)C)cc1C`, the Potency result in test [1], in test [2], in test [8], in test [5], in [6] and in test [7] was “inactive” in each case. The Potency in test [3] is 68.6 µM (active).

Regarding `NC(=O)Nc1ccc(Cl)cc1`, the Potency entry in test [1], in [2], in test [3], in [8], in test [5] and in [9] was “inactive” throughout. Further, the Potency result in [6] and in test [7] was “inactive” throughout.

On to `CCN(Cc1cccc(S(=O)(=O)O)c1)c1ccc(C(=C2C=CC(=[N+](CC)Cc3cccc(S(=O)(=O)[O-])c3)C=C2)c2ccccc2)cc1`, for which the Potency entry in [1], in [2], in test [3], in test [8], in test [5] and in test [9] was “inactive” throughout. Also, the Potency entry in [6] and in test [7] was “inactive” throughout.

Consider `CCCCCCCCCCCCCCCCBr`, for which the activity change, negative = cytotoxicity in test [1] is 1.42% [at 19 µM]; in test [5], 1.54% [at 19 µM]. For the same molecule, the viability change, negative = cytotoxic in test [2] is 2.08% [at 19 µM]; in test [9], -1.13% [at 19 µM]; in [6] it was -2.38% [at 19 µM]. In addition, the activity change, negative = inhibition was 3% [at 19 µM] in [3] and 4.52% [at 19 µM] in test [8]. The activity change in test [7] is -0.182% [at 18.9 µM, active compounds read high].

Turning to `C=CCCCCCCCCCCCCCCCC`, the activity change, negative = cytotoxicity in test [1] was 0.274% [at 8.39 µM]; in test [5], -1.22% [at 8.39 µM]. Besides, the viability change, negative = cytotoxic in test [2] was 2.55% [at 8.39 µM]; in test [9], 4.48% [at 8.39 µM]; in test [6] it was 0.663% [at 8.39 µM]. Further, the activity change, negative = inhibition is 11.9% [at 8.39 µM] in test [3] and 2.22% [at 8.39 µM] in test [8]. In test [7], the activity change is 0.635% [at 8.39 µM, active compounds read high].

As for `C[Si](NC1CCCCC1)(NC1CCCCC1)NC1CCCCC1`, the Potency entry in [1], in test [2], in test [3], in test [8], in test [5] and in test [9] was “inactive” each time. The Potency entry in [6] and in test [7] was “inactive” in each case.

On to `ON(Cc1ccccc1)Cc1ccccc1`, for which the Potency result in [1], in test [2], in [3], in test [8], in [5] and in test [9] was “inactive” throughout. The Potency result in test [6] and in test [7] was “inactive” in each case.

With `CC(N)CN` (stereo not given), the Potency result in test [1], in test [2], in test [3], in test [8], in test [5] and in test [9] was “inactive” throughout. For the same molecule, the Potency entry in test [6] and in [7] was “inactive” each time.

In the case of `CC(C)c1nnc2ccc(-c3ocnc3-c3cc(F)ccc3F)cn12`, the Potency entry in [1], in test [2], in test [8], in test [5], in [9] and in [6] was “inactive” each time. For the same molecule, in test [3], the Potency was 30.6 µM (active).

As to `COC(OC)(C(=O)c1ccccc1)c1ccccc1`, the Potency result in test [1], in test [2], in [3], in test [8], in [5] and in [9] was “inactive” each time. Further, the Potency result in test [6] and in [7] was “inactive” throughout.

For `CCCCCCCCCCCC[N+](C)(C)CC(=O)[O-]`, the Potency result in test [1], in test [2], in test [3], in test [8], in test [5] and in test [9] was “inactive” each time. Besides, the Potency entry in [6] and in [7] was “inactive” each time.
